The record followed here is PubChem BioAssay (NCI).

This is part of a sample that, as a whole, favours compounds with a hit. Of some 83,000 tested, about 20% had one in any assay.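 Cells were grown in 96-well plates and exposed to the test compound at a single concentration for 48 hours; results are reported as percent growth, with values below 10 considered active.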 Unmarked numbers belong to inactive results. The source made the active and inactive calls.

Common to all, as to assay: NCI-60 one-dose screen, 48 h (100 = growth as untreated, 0 = no growth, -100 = all killed)
What all share (details): 10 µM unless noted

Assay [1] deals with RPMI-8226 leukemia.
Assay [2] has as its system OVCAR-8 ovarian.
For assay [3], the system named is OVCAR-5 ovarian.
Assay [4] deals with OVCAR-4 ovarian.
The subject of assay [5] is SK-OV-3 ovarian.
Assay [6] concerns IGROV1 ovarian.
The test system of assay [7] is HS 578T breast.
Assay [8] relates to NCI/ADR-RES ovarian.
Assay [9] concerns T-47D breast.
Assay [10] has as its system BT-549 breast.
Assay [11] has as its system MDA-MB-435 melanoma.
Assay [12] has as its system SW-620 colon.
Assay [13] concerns MCF7 breast.
Assay [14] concerns HCT-116 colon.
Assay [15] concerns HCC-2998 colon.
In assay [16] the test system is KM12 colon.

As to `COc1ccc([C@H]2[C@H](O)C(=O)N2c2cc(OC)c(OC)c(OC)c2)cc1`, the growth in assay [1] was 22.8%; in assay [2] it was 2.46% (active); in [3], 29.5%; in assay [4], 69.8%; in [5] it was 37.7%; in assay [6], 29.6%. The growth was 16.6% in assay [7]; 18% in [8]; 70.2% in assay [9]; -2.44% (active) in assay [10]; -12.9% (active) in assay [11]; 20.3% in assay [12]. Also, the growth in [13] was 12.4%; in assay [14] it was 0.54% (active); in [15], 16.3%; in assay [16] it was 18.8%.
On to `C=CCn1c(SCC(=O)Nc2cccc(C(=O)/C=C/c3ccc(Br)cc3)c2)nc2ccccc2c1=O`, for which the growth was -3.89% (active) in assay [1]; 81.6% in assay [2]; 96.2% in assay [3]; 87.9% in assay [4]; 108% in assay [5]; 93.6% in assay [6]. For the same compound, the growth in assay [7] is 83.3%; in assay [8] it was 91.5%; in [9], 76%; in assay [10], 45.8%; in [11], 86.9%; in [12] it was 76.3%. In addition, the results for the growth in assay [13], in assay [14] and in assay [16] were 26.6%, 8.62% (active) and 81.3%, respectively.
On to `Cc1ccc(-c2nnc3sc(C4=Cc5ccccc5OC=C4)nn23)cc1`, for which the growth in [1] was 101%; in assay [2] it was 89.8%; in assay [3] it was 98%; in assay [4], 99.2%; in [5] it was 118%; in [6] it was 109%. In addition, the growth in [7] is 112%; in [8] it was 98.2%; in assay [9], 91.6%; in assay [10], 95.7%; in assay [11], 93.7%; in assay [12] it was 99.9%. Moreover, the growth in assay [13] was 88.9%; in [14], 104%; in assay [15], 101%; in assay [16], 106%.
As for `CS(=O)(=O)c1nccc(-c2c(-c3ccc(F)c(OCc4ccc(F)cc4)c3)nc3sccn23)n1`, the growth was 38.8% in assay [1]; 92.1% in [2]; 97% in assay [3]; 99.1% in assay [4]; 110% in assay [5]; 82.1% in assay [6]. In addition, the growth was 85.4% in assay [7]; 98% in assay [8]; -18.7% (active) in assay [9]; 69.8% in assay [10]; 97.3% in assay [11]; 88.2% in assay [12]. In addition, the growth was -6.26% (active) in [13], 90.2% in [14], -63.6% (active) in [15] and 41.5% in assay [16].
Consider `O=c1cc(-c2ccccc2)nc2sc(-c3c[nH]c4ccc(Br)cc34)nn12`, for which the growth in assay [1] was 112%; in assay [2], 106%; in assay [3] it was 100%; in [4], 105%; in assay [5] it was 110%; in [6], 98.9%. Also, the growth in assay [7] was 113%; in assay [8] it was 101%; in assay [9], 75.2%; in assay [10] it was 108%; in assay [11] it was 101%; in assay [12], 105%. The figures for the growth in [13], in assay [14] and in assay [16] were 67.9%, 103% and 103%, respectively.
For the compound `COc1ccc2c(c1)c(-c1nn3c(=O)cc(-c4ccccc4)nc3s1)cn2C`, the growth in [1] is 57.5%; in [2] it was 51%; in [3], 66%; in assay [4], 67.4%; in [5], 49.6%; in [6] it was 54.3%. Also, the growth in assay [7] is 27%; in assay [8], 27.8%; in assay [9] it was 16%; in assay [10], 49.8%; in [11] it was -23.8% (active); in assay [12], 28.1%. The growth in [13] was 18.9%; in assay [14], 22.7%; in [15], 75.2%; in assay [16], 44.7%.
Regarding `COc1ccc(C2CC(c3ccc(Nc4nc(NCCO)nc(Nc5ccc(Cl)cc5)n4)cc3)=Nc3c(N)nc(N)nc3N2)cc1` (stereo not drawn), the growth in [1] was -4.52% (active); in [2] it was 40%; in assay [3] it was 121%; in [4], 66.9%; in assay [6] it was 74%; in [7] it was 94.9%. Also, the growth in assay [8] was 76%; in [9] it was 72.1%; in assay [10] it was 77.5%; in assay [11], 74.9%; in assay [12], 41.2%; in assay [13], -71.8% (active). Moreover, the values for the growth in [14], in [15] and in assay [16] were -80.3% (active), 93.5% and 55.4%, respectively.
Consider `O=C1c2c(c3c4ccc(Br)cc4oc3c3[nH]c4ccccc4c23)C(=O)N1CCO`, for which the growth is 43.3% in assay [1]; 50.4% in assay [2]; 69.9% in [3]; 89.7% in [4]; 43.4% in assay [6]; 88.5% in assay [7]. Moreover, the growth is 44.7% in assay [8]; 10.5% in [9]; 55.3% in assay [10]; 59% in assay [11]; 47% in assay [12]; 18.6% in [13]. Also, the figures for the growth in [14], in assay [15] and in assay [16] were 39.6%, 77.8% and 65.6%, respectively.
Take `Cn1cc(-c2nn3c(=O)cc(-c4ccccc4)nc3s2)c2cc(F)ccc21`: the growth in [1] is 69.2%; in assay [2], 36.6%; in [3] it was 75.1%; in assay [6], 65.2%; in assay [7] it was 60.9%; in assay [8] it was 42.2%. Further, the growth in assay [9] was 64.2%; in [10], 67%; in assay [11], -5.19% (active); in [12], 41.9%; in [13], 34.5%; in assay [14], 32.6%. The growth was 79.5% in assay [15] and 55.2% in [16].
On to `C=CCn1c(SCC(=O)Nc2cccc(C(=O)/C=C/c3ccc(OC)c(OC)c3)c2)nc2ccccc2c1=O`, for which the growth in assay [1] was 38.7%; in assay [2], 89.5%; in [3] it was 96.1%; in assay [4], 87.6%; in assay [5], 108%; in [6] it was 90.5%. For the same compound, the growth is 88.9% in assay [7]; 91.8% in assay [8]; 97.7% in assay [10]; 101% in [11]; 74.4% in [12]; 45.4% in [13]. Also, the growth in assay [14] was 55.6%; in assay [15], 100%; in [16], 91.8%.
